From PubChem BioAssay
SMN2 splice enh – qHTS Assay for Enhancers of SMN2 Splice Variant Expression; HEK293 SMN2-luciferase splicing reporter, luminescence, 30-36 h; Potency, µM (highest dose often 46.1 µM), for the others: top-dose activity change, positive = activation, actives largely listed as activators; 210,000 compounds, 2.8% hits; AID 1458, 2008; note: % of control where 0% means no effect; nearly all actives have a fitted effect of over 55% in size
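qHTS luciferase splicing reporter: luminescence rises when SMN2 exon 7 is included in transfected HEK293 cells. Compound exposure lasted 30-36 h at 37C, with 4.5 mM final sodium butyrate as control, followed by a ONE-Glo read.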
NPC1 promoter act – qHTS Assay for NPC1 Promoter Activators; Huh7 NPC1 promoter luciferase reporter, 24 h; Potency, µM (series often up to 9.22 µM), for the others: top-dose activation, most hits filed as activators; 320,000 compounds, 2.4% hits; note: % of control where 0% means no effect; nearly all actives have a fitted effect of over 60% in size
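Luminescence read-out of NPC1 promoter-driven luciferase in stably transfected Huh7 cells; compounds delivered in DMSO and left 24 h at 37C, 5% CO2, qHTS titration format.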
ELG1 genotox – qHTS screen for small molecules that induce genotoxicity in human embryonic kidney (HEK293T) cells expressing luciferase-tagged ELG1; HEK293T ELG1-luciferase reporter, luminescence, 16 h; Potency, µM (doses to about 46 µM), without a hit: at the highest dose activity change, positive = activation, most hits filed as activators; 330,000 compounds, 1.3% hits; note: % of control where 0% means no effect; nearly all actives have a fitted effect of over 60% in size
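Step 1: seed 2,000 HEK293T ELG1-luciferase cells per well. Step 2: add compound or DMSO, incubate 16 hr at 37 °C. Step 3: ONE-Glo, 30 min at room temperature, read luminescence.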
Rab9 prom act – qHTS Assay for Rab9 Promoter Activators; Huh7 Rab9 promoter-luciferase reporter, luminescence, 24 h; Potency, µM (top dose mostly 9.22 µM), without a hit: at the top dose activation, negative = inhibition, actives largely listed as activators; 320,000 compounds, 2.8% hits; note: % of control where 0% means no effect; nearly all actives have a fitted effect of over 60% in size
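Quantitative HTS format; Huh7 Rab9-luciferase reporter cells (1500/well) receive compound 2 h post-plating, incubate 24 h at 37 °C, then get luciferase reagent for 10 min before luminescence reading.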
FLuc counter – qHTS profiling assay for firefly luciferase inhibitor/activator using purifed enzyme and Km concentrations of substrates (counterscreen for miR-21 project). Luciferin 4-monooxygenase (Photinus pyralis), P08659. purified FLuc, Km substrates, luminescence inhibition. Potency, µM (series often up to 57.5 µM), inactives show at the top dose activity change, negative = inhibition, actives largely listed as inhibitors. 360,000 compounds, 6.9% hits;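 note: plate controls were vehicle for no effect and reference inhibitor for full effect; nearly all actives have a fitted effect of over 55% in size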
Target sequence (P08659 whole entry, looked up): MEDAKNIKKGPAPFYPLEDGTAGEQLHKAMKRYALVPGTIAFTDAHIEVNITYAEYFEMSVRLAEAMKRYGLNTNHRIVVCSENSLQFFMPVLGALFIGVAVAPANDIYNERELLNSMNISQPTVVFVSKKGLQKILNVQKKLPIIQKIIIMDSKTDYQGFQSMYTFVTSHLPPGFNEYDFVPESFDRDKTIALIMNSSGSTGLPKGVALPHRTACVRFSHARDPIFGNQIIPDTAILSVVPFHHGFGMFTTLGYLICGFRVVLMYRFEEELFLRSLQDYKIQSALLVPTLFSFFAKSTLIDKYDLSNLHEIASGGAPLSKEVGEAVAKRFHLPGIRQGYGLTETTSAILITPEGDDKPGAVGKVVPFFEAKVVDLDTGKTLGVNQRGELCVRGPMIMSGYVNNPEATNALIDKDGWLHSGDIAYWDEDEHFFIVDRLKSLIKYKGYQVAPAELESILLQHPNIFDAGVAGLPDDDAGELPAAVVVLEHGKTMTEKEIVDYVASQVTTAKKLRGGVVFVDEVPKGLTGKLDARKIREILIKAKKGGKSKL
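Purified P. pyralis luciferase (10nM final) with 10uM D-luciferin and 10uM ATP (Km levels) in 50mM Tris acetate pH 7.5, 10mM Mg acetate, 0.01% Tween-20, 0.05% BSA; qHTS 6-point titration, ~60 µM downward; luminescence read.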
ELG1 DNA repair – qHTS screen for small molecules that inhibit ELG1-dependent DNA repair in human embryonic kidney (HEK293T) cells expressing luciferase-tagged ELG1 | HEK293T ELG1-luciferase reporter, luminescence, 16 h; DNA damage induced by 5-fluorouridine | Potency, µM (top dose mostly 46.1 µM), for the others: at the top dose activity change, negative = inhibition, actives largely listed as inhibitors | 330,000 compounds, 2.3% hits | AID 504467, 2011; note: % is set by controls: 0 for no effect and ±100 for the full control effect; nearly all actives have a fitted effect of over 55% in size
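DMSO vehicle served as the neutral condition. Each well held 2,000 cells given 5-fluorouridine plus compound; after 16 hr at 37 °C/5% CO2, ONE-Glo was added and luciferase measured 30 min later.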
Active calls of the source: *; ? = inconclusive; . = not tested or not shown; [ ] = another dose, or the depositor's remark. An excerpt weighted towards active compounds, which were near 9.2% of everything screened. Calls come from the whole dose curve; as a rule, active = well fitted curve in the direction sought with a large enough effect; inconclusive = small, poorly fitted or top-dose-only effect, or another doubt; inactive = no such curve, though single readings can be large; an effect the other way counts as inactive or inconclusive. Potency is the fitted concentration of half-maximal effect.

SMILES | SMN2 splice enh | NPC1 promoter act | ELG1 genotox | Rab9 prom act | FLuc counter | ELG1 DNA repair
O=C(CNC(=O)c1ccncc1)N/N=C/c1ccc(O)cc1O | . | -2% | -5% | -1% | -2% | -11%
CCOC(=O)NC(=O)CSc1nc(C)cc(C(F)(F)F)c1C#N | 3% | 22% | 13% | 21% | -12%[2.3 µM] | ?
Cc1ccc(CN2C(=O)C(=O)c3cc(Br)cc(C)c32)cc1 | -13% | . | . | . | ? | .
CCOC(=O)C1(Cc2cccc(OC)c2)CCCN(C(=O)CNC(C)=O)C1 (stereo not drawn) | . | ? | ? | 3.2µM* | 15µM* | ?
Cc1ccc(/C=C/C(=O)Nc2cccc3cccnc23)o1 | 7% | -2% | 1% | 7% | 17µM* | ?
COc1ccc(/C=C2\C(=O)ON=C2c2ccccc2)cc1OC | . | -1% | ? | 2% | ? | 26%
Nc1nc(N)c(N=O)c(OCC2CCCCC2)n1 | . | 0%[46.1 µM] | 18µM* | -15%[46.1 µM] | ? | ?
CCOc1cc(/C=N/NC(=O)Nc2ccccc2)ccc1O | . | 14% | ? | ? | 9.5µM* | ?
CCn1nc(C)c2c(-c3ccccc3)cc(=O)n(C(C)C(=O)NCCc3ccc(OC)c(OC)c3)c21 (stereo not drawn) | . | . | . | . | 1% | .
Cc1cc(C)n2nc(-c3ccc(F)cc3)nc2n1 | ? | 4µM* | ? | ? | 17µM* | ?
Oc1[nH]c2ccccc2c1C=Nc1ccc2c(c1)OCO2 | 0.89µM* | 2µM* | ? | 1.8µM* | 7.6µM* | ?
O=[N+]([O-])c1cc(-c2nc(-c3ccccc3)no2)ccc1N1CCCCC1 | . | . | . | . | -1% | .
Cc1ccc(C(=O)O/N=C(\N)c2cccc([N+](=O)[O-])c2)cc1 | 20% | 3.5µM* | ? | 3.5µM* | 0.19µM* | ?
CCCCNC(=O)[C@]1(C)CCC[C@@]2(C)C3CC[C@@]4(C)C[C@]3(CCC21)CC4=O (stereo partly drawn) | . | 0% | -6% | 1% | 3% | ?
Cc1cc(C(=O)N/N=C/c2ccccc2Br)no1 | 2% | 20% | 4% | 26% | 21µM* | ?
Cc1oc(-c2ccc(Cl)cc2)nc1CN1CCCC(C(=O)NCCc2ccccc2)C1 (stereo not drawn) | 0% | . | . | . | ? | .
CCN(C(=O)c1cn(CC(C)C)c(=O)c2cc(OC)c(OC)cc12)c1cc(OC)ccc1OC | 2% | . | . | . | -3% | .
CCCCn1c(/N=C/c2ccc(N(C)C)cc2)nc2ccccc21 | -20% | 0% | -1% | -2% | 1.9µM* | -3%
Cc1c(C(=O)Nc2nc(-c3ccc(F)cc3)ns2)oc2ccc(Cl)cc12 | 9% | . | . | . | -8% | .
O=C(/C=C/c1ccco1)NCc1ccccn1 | 10% | 0% | 5% | 11% | -10% | ?
CCOC(=O)C1C(=O)CC(C)(O)C(C(=O)OCC)C1c1ccc(C)s1 (stereo not drawn) | 22% | 4.5µM* | 2% | ? | 6%[2.3 µM] | ?
COc1cc2c(cc1OC)CN(C(=O)c1cc(S(=O)(=O)N3CCOCC3)ccc1C)CC2 | . | 0% | -1% | -2% | -7% | 12%
COc1ccc(O)c(C2=Nc3ccccc3N=C(c3ccccc3)C2)c1 | ? | 4% | -12% | 0% | 0% | ?
CCCc1nc2oc3c(NCC4CCCO4)ncnc3c2c2c1COC(C)(C)C2 (stereo not drawn) | -13% | -2% | 2% | 0% | 8% | -16%
CCOC(=O)c1ccccc1NS(=O)(=O)c1ccc(N2CCCCS2(=O)=O)cc1 | . | . | . | . | -2% | .
SMILES | SMN2 splice enh | NPC1 promoter act | ELG1 genotox | Rab9 prom act | FLuc counter | ELG1 DNA repair
CCOCc1c(C(=O)NCc2ccccc2CN2CCCC2)oc2ccccc12 | . | 2% | -2% | -2% | 7% | ?
Cc1cccc(NC(=O)C2C3CCCCC32)c1 (stereo not drawn) | . | ? | ? | ? | 19µM* | ?
O=C(Nc1cccc([N+](=O)[O-])c1)N1CCCc2ccccc21 | . | 1% | 16% | 9% | 0% | ?
CC1=C(C(=O)Nc2ccc(C(=O)NCCC(C)C)cc2)SCCO1 | . | -3% | 2% | 1% | -3% | 1%
Cn1c(SCC(=O)Nc2nnc(-c3ccccc3)o2)nnc1C1CC1 | . | 1% | 1% | 0% | 13µM* | 19%
CCc1ccc(N2C(=O)c3sc4nnc(-c5ccccc5)c(=O)n4c3C2=O)cc1 | 8% | -3% | 8% | -13% | 19µM* | -11%
Cc1ccc(NC(=O)N2CCN(C(=O)c3ccco3)CC2)cc1Cl | . | 1% | 10% | 7% | -15% | 0%
CCN(CC)c1ccc(C=Nc2ccc(C#N)cc2)c(O)c1 | -7% | 0% | 9% | 1% | -12% | -1%
CCOC(=O)C1CCCN(c2ncnc3c2cnn3-c2ccc(OC)cc2)C1 (stereo not drawn) | 11µM* | ? | 5.2µM* | ? | ? | ?
O=C(Nc1ccccc1Cl)N1CCN(c2ccc3nnc(-c4ccc(F)cc4)n3n2)CC1 | -12% | -4% | -7% | 3% | 3% | 21µM*
COc1cccc(-n2c(SCC(=O)NCCC3=CCCCC3)nc3n[nH]c(C)c3c2=N)c1 | -14% | -6% | -9% | 0% | -1% | 16µM*
COc1ccc(C(=O)Cn2c(Cl)nc3c2c(=O)n(C)c(=O)n3C)cc1 | . | 0% | 3% | -9% | -1% | 16µM*
Cc1ccc(-c2cc(N)nc(-c3ccccc3)c2)cc1 | . | 24% | ? | 21% | 13µM* | ?
O=C(Nc1nc2c(s1)C(=O)CCC2)c1ccccc1 | 1.6µM* | 1.1µM* | ? | 0.71µM* | 2.7µM* | ?
Cc1ccc(C(=O)Oc2ccc(C(=O)COC(=O)c3cnccn3)cc2)cc1 | 2% | -4% | 6% | 0% | 3% | 2%
COc1ccc(OC)c(CCNC(=O)c2cc3c(=O)n(C)c4ccccc4c3n2C)c1 | 0% | . | . | . | 3% | .
O=C(c1cccc(C(F)(F)F)c1)C1CCCN(C(=O)/C=C/c2cnc[nH]2)C1 (stereo not drawn) | . | -4% | 0% | 1% | 4% | 7%
Cc1ccc(OCCC(=O)OC(C)C(=O)NC2CC2)cc1 (stereo not drawn) | . | 1% | 0% | 3% | 3% | -8%
COC(=O)c1sc(N)c(C(=O)OC)c1COC(=O)CCNS(=O)(=O)c1ccc(C)cc1 | -8% | -1% | -6% | -1% | -1% | 10µM*
Cc1c(C(=O)N2CCN(S(=O)(=O)c3cccs3)CC2)oc2ccc(F)cc12 | . | . | -4% | . | . | 5.2µM*
Nc1cc(Nc2ccc(Br)cc2)nc(N)n1 | . | 3.5µM* | ? | ? | 13µM* | ?
O=C(O)c1ccc2c(c1)C(=O)/C(=C\c1ccco1)C2=O | 3% | -1% | 1% | 0% | 9.5µM* | -4%
CC(C)c1ccc(OCC(=O)NC2=NCCS2)cc1 | . | ? | 27% | 16% | 7.6µM* | ?
Fc1cc(Br)ccc1Nc1c2c(nc3nc(-c4cccs4)nn13)CCCC2 | . | . | . | . | -17% | .
COc1cccc2cc(C(=O)NCc3ccco3)c(=Nc3ccc(C(=O)O)cc3)oc12 | -51% | 12% | 21µM* | 1% | ? | ?
